Here are results for 37 compounds from PubChem BioAssay (NCI).

Several values for one entry are separate records, joined by “and”; a condition that tells them apart may be missing. Equal values may be shown once. This is part of a sample that, as a whole, favours compounds with a hit. Of some 83,000 tested, about 20% had one in any assay.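 In brief: 96-well plates, 48 h treatment, single concentration, percent growth endpoint.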 Activity calls are given as the source filed them.

In the first test the test system is CAKI-1 renal. The test is described as follows: NCI-60 one-dose screen, 48 h (100 = growth as untreated, 0 = no growth, -100 = all killed). The conditions noted are these: 1 µM. The procedure:
Growth inhibition of the CAKI-1 human tumor cell line is measured as a screen for anti-cancer activity. Cells are grown in 96 well plates and exposed to the test compound for 48 hours. Compounds are tested at a single concentration, which is 10^-5 M for most compounds. The reported endpoint is percent growth (GI% or GIPRCNT), where numbers from 0 - 100% represent growth inhibition, and numbers from -100% - 0 represent cell death. For example, a value of 40 represents 60% growth inhibition. A value of 0 means no net growth occurred over the course of the experiment. A value of -40 indicates 40% of cells at the beginning of the experiment died by the end of the experiment. A value of -100 means all cells are dead at the end of the experiment.
NCI-60 Human Tumor Cell Lines Screen was performed using the standard one-dose NCI protocol, which is described in more detail at https://dtp.cancer.gov/discovery_development/nci-60/default.htm.
Compounds with GIPRCNT values below 10 were considered active. Activity score was based on GIPRCNT using the following formula: […]
Score is 0 for GIPRCNT values of 100 or above, 50 for GIPRCNT values of 0, and 100 for GIPRCNT values of -100.
For the compound `CNC(=O)c1cc(Oc2ccc(CC(=O)Nc3cc(C(C)(C)C)nn3C)cc2)ccn1`, the growth was 57.9% (inactive).

Staying with this test, now noted: 10 µM.
Turning to `CNC(=O)c1cc(Oc2ccc(CC(=O)Nc3cc(C(C)(C)C)nn3C)cc2)ccn1`, the growth is 61.3% (inactive). As for `CC1(C)OB(c2ccc(Cn3cc(F)c(=O)[nH]c3=O)cc2)OC1(C)C`, the growth is 85.7% (inactive).

The same test, now with this note: 10 µM unless noted.
For `CCOc1ccc2cc(-c3nn(CC4CCN(C)CC4)c4ncnc(N)c34)ccc2c1`, the growth was 87.6% (inactive) and 85.5% (inactive). Same read-out and setting: to `Nc1ccc2[nH]c(-c3ccccc3)cc(=O)c2c1` belongs 72.2% (inactive); to `CCOC(=O)c1sc(N)nc1-c1ccccc1`, 103% (inactive). Take `Cc1cccc(/C=C\C(=O)c2ccccc2)c1`: the growth is 92.8% (inactive) and 95.1% (inactive). Still for that read-out and setting: to `CCOc1ccc2c(S(=O)(=O)O)cccc2c1[N+](=O)[O-]` belongs 87% (inactive) and 96.1% (inactive). With `CCOC(=O)Nc1ccc2c(c1)/C(=N\NC(N)=S)c1ccccc1-2`, the growth is 43% (inactive) and 73.4% (inactive). `N=C1N=C(N)CS1`: the growth is 96.5% (inactive).

On to `O=C1OC(Oc2ccc(Br)cc2)(c2ccccc2)c2ccccc21` (stereo not given), for which the growth was 17.9% (inactive) and 0.588% (active). Same read-out and setting: the figure for `CN1CCN(C2CCN(C(=O)Nc3cc(Oc4ccc(NC(=O)C5(C(=O)Nc6ccc(F)cc6)CC5)c(F)c4)ccn3)CC2)CC1` is -34.8% (active) and 44.8% (inactive); for `Oc1nc(NCCc2ccccc2)sc1/C=C1\C=Nc2ncccc21` it is 54.8% (inactive) and 37.4% (inactive).

On to `O=C(Cc1cccc2ccccc12)N/N=C/c1ccc2c(c1)CCC2`, for which the growth is 66.1% (inactive). On the same count and under the same terms, the figure for `COc1ccc(NC(=S)Nc2ccccn2)cc1` is 89.3% (inactive). Still for that read-out and setting: the figure for `Cc1ccc(S(=O)(=O)Nc2nc3ccccc3nc2Nc2ccc3nsnc3c2)cc1` is 59.2% (inactive) and 31.3% (inactive); for `CN(C)c1ccc(C(=C2C=CC(=[N+](C)C)C=C2)c2ccccc2Cl)cc1` it is -16.7% (active). As to `NC(=S)NN=C1CCC(C2CCCCC2)CC1` (stereo not given), the growth was 81.9% (inactive) and 96.2% (inactive). On the same count and under the same terms, to `O=C(N/N=C/c1ccc2c(c1)OCO2)c1ccncc1` belongs 97.2% (inactive) and 97.5% (inactive); to `N/C(=N\N=C\c1ccc2c(c1)OCO2)N/N=C\c1ccc2c(c1)OCO2`, 99% (inactive) and 103% (inactive).

Turning to `CC1CCCC(=O)O1` (stereo not given), the growth was 95.7% (inactive) and 102% (inactive). On the same count and under the same terms, the figure for `CN(C)c1ccc(C(Cc2ccc3ccccc3n2)Cc2ccc3ccccc3n2)cc1` is 26.1% (inactive) and 74.9% (inactive).

In the case of `OC(CSc1ccccc1)CN1CCN(c2cccc(Cl)c2)CC1` (stereo not given), the growth is 92.2% (inactive) and 87.9% (inactive). On the same count and under the same terms, the figure for `CC(CN=Cc1ccccc1O)N=Cc1ccccc1O` (stereo not given) is 93.6% (inactive) and 99.1% (inactive); for `COc1ccc2cc3[n+](cc2c1OC)CCc1cc2c(cc1-3)OCO2` it is 81.7% (inactive) and 89.8% (inactive); for `Oc1c(Cl)cc(Cl)cc1Sc1cc(Cl)cc(Cl)c1O` it is 17.9% (inactive) and 11.7% (inactive) and 62.8% (inactive).

Regarding `COc1ccc(CCN(C)CCCC(C#N)(c2ccc(OC)c(OC)c2)C(C)C)cc1OC` (stereo not given), the growth was 73% (inactive) and 79.3% (inactive) and 94.5% (inactive).

`CCCCCN(CCCCC)CC(O)c1cc2c(c3ccccc13)CCCC2` (stereo not given): the growth was 34.5% (inactive) and -32% (active).

Take `O=[N+]([O-])c1ccc(-n2[nH]nnc2=S)cc1`: the growth is 95.6% (inactive). Same read-out and setting: the figure for `COc1ccccc1C(C)=O` is 99.5% (inactive) and 112% (inactive); for `N#C/C(=C/c1c(O)ccc2ccccc12)C(N)=O` it is 84% (inactive). The same measure, in the same setting: the figure for `CCC(=O)C(CC)c1cccc(OC)c1` (stereo not given) is 94.4% (inactive); for `CC1(C)[C@@H](OC(=O)CCC(=O)O)CC[C@]2(C)[C@H]3C(=O)C=C4[C@@H]5C[C@@](C)(C(=O)O)CC[C@]5(C)CC[C@@]4(C)[C@]3(C)CC[C@@H]12` it is 100% (inactive) and -30.4% (active).

On to `Oc1ccccc1/C=N\NC(=S)N/N=C/c1ccccc1O`, for which the growth was -15.7% (active) and 12.3% (inactive). Still for that read-out and setting: the figure for `CC(C)Oc1ccc2cc(-c3nn(CC4CCNCC4)c4ncnc(N)c34)ccc2c1` is 106% (inactive) and 31% (inactive); for `Oc1ccc(/C=C/c2ccccc2)cc1` it is 6.76% (active); for `O=[N+]([O-])c1ccccc1/C=N\Nc1ccccc1` it is 71.9% (inactive) and 60.8% (inactive). Still for that read-out and setting: to `CCCCCCCCCCCCCCCc1cc(O)ccc1N` belongs 68.2% (inactive) and 1.52% (active).

Still in this test, the particulars now being: 30 µM.
With `CNC(=O)c1cc(Oc2ccc(CC(=O)Nc3cc(C(C)(C)C)nn3C)cc2)ccn1`, the growth was 76.5% (inactive).

Staying with this test, now noted: 50 µM.
`CC1(C)OB(c2ccc(Cn3cc(F)c(=O)[nH]c3=O)cc2)OC1(C)C`: the growth is 75.1% (inactive).
